# Experimental data taken from PubChem BioAssay AID1159580 (chemical genetic matrix, 2015).
# Values joined by “and” are separate entries in the source; they are usually repeats but may differ in a detail not shown here. Equal values may be shown once. Screen size: about 5,500 compounds; about 2,000 (36%) were called active. Not shown: some 18% with an inconclusive outcome. No stated cut-off is given here; in the data, active means normalized growth mostly below about 0.91 (no sharp cut-off); inconclusive means no clear call, values can overlap the other calls; inactive means mostly above about 0.92. Some of the results follow.
# Assay: chemical genetic growth profiling, strain panel (AID 1159580);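 further: tested at 20 µM; growth read once vehicle control cultures reached saturation at 30 °C; 1 = growth at the plate median or of vehicle wells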
# Settings: S. cerevisiae deletion strains, growth OD
smiles,measurement,setting,value
COc1ccc(-c2cc(=O)c3c(OC(C)=O)cc(OC(C)=O)cc3o2)cc1,normalized growth,"locus YAL013W, strain DEP1, stronger effect = lower value",0.955 (inactive)
same,normalized growth,"locus YAL021C, strain ccr4, stronger effect = lower value",0.947 (inactive)
same,normalized growth,"locus YAL026C, strain drs2, stronger effect = lower value",1.01 (inactive)
same,normalized growth,"locus YAL030W, strain snc1, stronger effect = lower value",0.99 (inactive)
same,normalized growth,"locus YBL061C, strain skt5, stronger effect = lower value",0.974 (inactive)
same,normalized growth,"locus YBR009C, strain hhf1, stronger effect = lower value",0.972 (inactive)
same,normalized growth,"locus YBR021W, strain FUR4, stronger effect = lower value",0.916 (inactive)
same,normalized growth,"locus YBR023C, strain chs3, stronger effect = lower value",0.972 (inactive)
same,normalized growth,"locus YBR171W, strain sec66, stronger effect = lower value",0.996 (inactive)
same,normalized growth,"locus YBR229C, strain ROT2, stronger effect = lower value",0.982 (inactive)
same,normalized growth,"locus YBR231C, strain swc5, stronger effect = lower value",0.922 (inactive)
same,normalized growth,"locus YBR279W, strain paf1, stronger effect = lower value",0.988 (inactive)
same,normalized growth,"locus YCL011C, strain gbp2, stronger effect = lower value",0.989 (inactive)
same,normalized growth,"locus YCL016C, strain dcc1, stronger effect = lower value",0.991 (inactive)
same,normalized growth,"locus YCL029C, strain bik1, stronger effect = lower value",0.958 (inactive)
same,normalized growth,"locus YCL061C, strain MRC1, stronger effect = lower value",0.989 (inactive)
same,normalized growth,"locus YCL069W, strain vba3, stronger effect = lower value",0.983 (inactive)
same,normalized growth,"locus YCR088W, strain abp1, stronger effect = lower value",0.996 (inactive)
same,normalized growth,"locus YDL005C, strain med2, stronger effect = lower value",0.991 (inactive)
same,normalized growth,"locus YDL035C, strain GPR1, stronger effect = lower value",0.975 (inactive)
same,normalized growth,"locus YDL040C, strain nat1, stronger effect = lower value",0.986 (inactive)
same,normalized growth,"locus YDL074C, strain BRE1, stronger effect = lower value",0.861 (inactive)
same,normalized growth,"locus YDL101C, strain DUN1, stronger effect = lower value",0.958 (inactive)
same,normalized growth,"locus YDL134C, strain PPH21, stronger effect = lower value",0.956 (inactive)
same,normalized growth,"locus YDL185W, strain tfp1, stronger effect = lower value",0.93 (inactive)
same,normalized growth,"locus YDL192W, strain arf1, stronger effect = lower value",0.965 (inactive)
same,normalized growth,"locus YDR001C, strain nth1, stronger effect = lower value",0.987 (inactive)
same,normalized growth,"locus YDR069C, strain doa4, stronger effect = lower value",0.981 (inactive)
same,normalized growth,"locus YDR101C, strain arx1, stronger effect = lower value",1 (inactive)
same,normalized growth,"locus YDR137W, strain rgp1, stronger effect = lower value",0.934 (inactive)
same,normalized growth,"locus YDR150W, strain NUM1, stronger effect = lower value",0.976 (inactive)
same,normalized growth,"locus YDR159W, strain sac3, stronger effect = lower value",0.974 (inactive)
same,normalized growth,"locus YDR162C, strain NBP2, stronger effect = lower value",0.948 (inactive)
same,normalized growth,"locus YDR195W, strain ref2",1 (inactive)
same,normalized growth,"locus YDR297W, strain sur2, stronger effect = lower value",0.98 (inactive)
same,normalized growth,"locus YDR318W, strain mcm21, stronger effect = lower value",0.936 (inactive)
same,normalized growth,"locus YDR334W, strain swr1, stronger effect = lower value",0.987 (inactive)
same,normalized growth,"locus YDR335W, strain msn5, stronger effect = lower value",0.995 (inactive)
same,normalized growth,"locus YDR388W, stronger effect = lower value",0.973 (inactive)
same,normalized growth,"locus YDR392W, strain spt3, stronger effect = lower value",0.646 (active)
same,normalized growth,"locus YDR502C, strain sam2, stronger effect = lower value",0.94 (inactive)
same,normalized growth,"locus YEL003W, strain gim4, stronger effect = lower value",0.968 (inactive)
same,normalized growth,"locus YEL037C, strain rad23, stronger effect = lower value",1 (inactive)
same,normalized growth,"locus YEL061C, strain CIN8 (second series), stronger effect = lower value",0.991 (inactive)
same,normalized growth,"locus YEL061C, strain CIN8, stronger effect = lower value",0.982 (inactive)
same,normalized growth,"locus YER015W, strain faa2, stronger effect = lower value",0.97 (inactive)
same,normalized growth,"locus YER016W, strain bim1, stronger effect = lower value",0.991 (inactive)
same,normalized growth,"locus YER110C, stronger effect = lower value",0.95 (inactive)
same,normalized growth,"locus YER111C, strain swi4, stronger effect = lower value",1 (inactive)
same,normalized growth,"locus YER155C, strain BEM2 (second series), stronger effect = lower value",0.846 (active)
same,normalized growth,"locus YER155C, strain BEM2, stronger effect = lower value",0.942 (inactive)
same,normalized growth,"locus YER167W, strain BCK2, stronger effect = lower value",0.993 (inactive)
same,normalized growth,"locus YFR010W, strain ubp6, stronger effect = lower value",1 (inactive)
same,normalized growth,"locus YGL078C, strain dbp3, stronger effect = lower value",0.961 (inactive)
same,normalized growth,"locus YGL086W, strain mad1, stronger effect = lower value",0.976 (inactive)
same,normalized growth,"locus YGL167C, strain pmr1, stronger effect = lower value",0.992 (inactive)
same,normalized growth,"locus YGL173C, strain kem1, stronger effect = lower value",0.982 (inactive)
same,normalized growth,"locus YGL227W, strain vid30, stronger effect = lower value",0.98 (inactive)
same,normalized growth,"locus YGL240W, strain doc1, stronger effect = lower value",0.985 (inactive)
same,normalized growth,"locus YGL248W, strain PDE1, stronger effect = lower value",0.935 (inactive)
same,normalized growth,"locus YGL253W, strain hxk2, stronger effect = lower value",0.97 (inactive)
same,normalized growth,"locus YGR135W, strain pre9, stronger effect = lower value",0.905 (inactive)
same,normalized growth,"locus YGR252W, strain gcn5, stronger effect = lower value",0.86 (inactive)
same,normalized growth,"locus YHR013C, strain ard1, stronger effect = lower value",0.968 (inactive)
same,normalized growth,"locus YHR027C, strain rpn1, stronger effect = lower value",0.991 (inactive)
same,normalized growth,"locus YHR030C, strain SLT2, stronger effect = lower value",0.972 (inactive) and 0.893 (inactive)
same,normalized growth,"locus YHR079C, strain IRE1 (second series), stronger effect = lower value",0.972 (inactive)
same,normalized growth,"locus YHR079C, strain IRE1, stronger effect = lower value",0.864 (inactive)
same,normalized growth,"locus YHR094C, strain hxt1, stronger effect = lower value",0.97 (inactive)
same,normalized growth,"locus YHR129C, strain ARP1, stronger effect = lower value",0.938 (inactive)
same,normalized growth,"locus YHR142W, strain chs7, stronger effect = lower value",0.951 (inactive)
same,normalized growth,"locus YHR200W, strain rpn10, stronger effect = lower value",0.959 (inactive)
same,normalized growth,"locus YIL066C, strain RNR3, stronger effect = lower value",0.994 (inactive)
same,normalized growth,"locus YIL073C, strain SPO22, stronger effect = lower value",0.852 (inactive)
same,normalized growth,"locus YIL125W, strain kgd1, stronger effect = lower value",0.991 (inactive)
same,normalized growth,"locus YIR030C, strain dcg1, stronger effect = lower value",0.955 (inactive)
same,normalized growth,"locus YJL092W, strain hpr5, stronger effect = lower value",1 (inactive)
same,normalized growth,"locus YJL095W, strain BCK1 (second series), stronger effect = lower value",0.992 (inactive)
same,normalized growth,"locus YJL095W, strain BCK1, stronger effect = lower value",0.884 (inactive) and 0.878 (active)
same,normalized growth,"locus YJL115W, strain asf1, stronger effect = lower value",0.989 (inactive)
same,normalized growth,"locus YJL129C, strain trk1, stronger effect = lower value",0.937 (inactive)
same,normalized growth,"locus YJL134W, strain LCB3, stronger effect = lower value",0.979 (inactive)
same,normalized growth,"locus YJL154C, strain vps35, stronger effect = lower value",0.997 (inactive)
same,normalized growth,"locus YJL164C, strain tpk1, stronger effect = lower value",0.98 (inactive)
same,normalized growth,"locus YJL166W, strain qcr8, stronger effect = lower value",0.953 (inactive)
same,normalized growth,"locus YJL168C, strain set2, stronger effect = lower value",0.97 (inactive)
same,normalized growth,"locus YJL187C, strain SWE1 (second series), stronger effect = lower value",0.927 (inactive)
same,normalized growth,"locus YJL187C, strain SWE1, stronger effect = lower value",1.01 (inactive)
same,normalized growth,"locus YJR043C, strain POL32, stronger effect = lower value",0.974 (inactive)
